Reference: PubChem BioAssay (EPA / NIEHS)
Inconclusive results are not listed. Active and inactive are the calls of the source. The calls were made as follows, unless noted: active = hit-call score of the fitted dose curve at least 0.9, where 1 is the maximum; inconclusive = response in the unintended direction; inactive = score below 0.9.

Assays:
[1] = biological target: Bile acid receptor (Homo sapiens) (UniProt Q96RI1); assay: ATG_FXR_TRANS: Attagene TRANS-FACTORIAL HepG2 Assay for Farnesoid X Receptor (FXR) (AID 2282979); settings: HepG2 Attagene TRANS FXR-GAL4 reporter transcription;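 also: hits raise reporter mRNA above DMSO so AC50 marks FXR activation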
Bile acid receptor (Homo sapiens), sequence (Q96RI1 whole entry, looked up, the tested form may be a part): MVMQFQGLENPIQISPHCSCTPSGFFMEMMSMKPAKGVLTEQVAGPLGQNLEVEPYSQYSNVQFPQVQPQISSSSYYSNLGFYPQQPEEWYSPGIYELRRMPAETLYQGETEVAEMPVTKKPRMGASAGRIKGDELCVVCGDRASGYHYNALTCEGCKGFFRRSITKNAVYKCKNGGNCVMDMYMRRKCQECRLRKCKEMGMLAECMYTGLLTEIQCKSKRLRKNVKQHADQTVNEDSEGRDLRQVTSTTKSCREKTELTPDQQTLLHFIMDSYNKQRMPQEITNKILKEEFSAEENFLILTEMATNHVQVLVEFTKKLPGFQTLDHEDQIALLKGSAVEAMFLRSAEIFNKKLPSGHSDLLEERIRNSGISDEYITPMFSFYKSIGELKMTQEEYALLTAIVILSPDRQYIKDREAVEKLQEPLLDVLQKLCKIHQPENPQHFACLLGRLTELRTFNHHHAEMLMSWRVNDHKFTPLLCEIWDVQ
Method in brief: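 Transient transfection of HepG2 with multiplexed GAL4-UAS reporter units; exogenous FXR-GAL4 chimera. Dose 24 h → TriZol RNA → oligo(dT) RT → PCR, 6-FAM primer extension, HpaI cut → CE. Gain vs DMSO.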

[2] = biological target: Estrogen receptor beta (Homo sapiens) (UniProt Q92731); assay: OT_ER_ERbERb_0480: Odyssey Thera (OT) 8-hour HEK293T Protein-Complementation Assay for Estrogen Receptor-beta/-beta Homodimer (AID 2283357);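 also: active means signal gain over DMSO baseline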
Estrogen receptor beta (Homo sapiens), sequence (Q92731 whole entry, looked up, the tested form may be a part): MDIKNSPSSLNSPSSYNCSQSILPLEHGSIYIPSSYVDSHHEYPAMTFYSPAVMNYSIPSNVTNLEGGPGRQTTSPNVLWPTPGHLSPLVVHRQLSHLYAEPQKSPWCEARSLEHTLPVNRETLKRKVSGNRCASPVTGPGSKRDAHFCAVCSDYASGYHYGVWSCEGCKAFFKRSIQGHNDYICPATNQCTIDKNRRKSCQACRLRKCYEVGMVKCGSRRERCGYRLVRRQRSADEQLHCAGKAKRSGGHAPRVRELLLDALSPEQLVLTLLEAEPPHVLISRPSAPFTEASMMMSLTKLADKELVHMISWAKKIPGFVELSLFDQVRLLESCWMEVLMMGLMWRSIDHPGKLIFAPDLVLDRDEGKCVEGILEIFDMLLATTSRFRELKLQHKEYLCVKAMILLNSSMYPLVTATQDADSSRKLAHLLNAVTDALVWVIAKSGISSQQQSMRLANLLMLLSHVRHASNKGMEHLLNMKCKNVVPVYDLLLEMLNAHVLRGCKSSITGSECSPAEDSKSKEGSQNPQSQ
Method in brief: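 ER-beta LBD homodimer PCA stably expressed in HEK293T; 8 h compound exposure, then formaldehyde fixation and Draq5 staining. Gain in nuclear/cytoplasmic fluorescence intensity versus DMSO vehicle, read on laser scanning cytometer.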

[3] = biological target: Estrogen receptor beta (Homo sapiens) (UniProt Q92731); assay: OT_ER_ERbERb_1440: Odyssey Thera (OT) 24-hour HEK293T Protein-Complementation Assay for Estrogen Receptor-beta/-beta Homodimer (AID 2283380);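 also: scored as signal increase over DMSO baseline for both agonists and antagonists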
Method in brief: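 Fluorescence increase, nuclear for agonists or whole-cell for antagonists, relative to DMSO vehicle, quantified by laser scanning cytometer after fixation and Draq5 staining. Readout from 24 h treatment of HEK293T cells carrying complementation-paired ER beta LBD (aa 310-547).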

[4] = biological target: Retinoic acid receptor RXR-alpha (Homo sapiens) (UniProt P19793); assay: OT_NURR1_NURR1RXRa_0480: Odyssey Thera (OT) 8-hour HEK293T Protein Complementation Assay for Nurr1/retinoid X receptor (RXR) (AID 2283385)
Retinoic acid receptor RXR-alpha (Homo sapiens), sequence (P19793 whole entry, looked up, the tested form may be a part): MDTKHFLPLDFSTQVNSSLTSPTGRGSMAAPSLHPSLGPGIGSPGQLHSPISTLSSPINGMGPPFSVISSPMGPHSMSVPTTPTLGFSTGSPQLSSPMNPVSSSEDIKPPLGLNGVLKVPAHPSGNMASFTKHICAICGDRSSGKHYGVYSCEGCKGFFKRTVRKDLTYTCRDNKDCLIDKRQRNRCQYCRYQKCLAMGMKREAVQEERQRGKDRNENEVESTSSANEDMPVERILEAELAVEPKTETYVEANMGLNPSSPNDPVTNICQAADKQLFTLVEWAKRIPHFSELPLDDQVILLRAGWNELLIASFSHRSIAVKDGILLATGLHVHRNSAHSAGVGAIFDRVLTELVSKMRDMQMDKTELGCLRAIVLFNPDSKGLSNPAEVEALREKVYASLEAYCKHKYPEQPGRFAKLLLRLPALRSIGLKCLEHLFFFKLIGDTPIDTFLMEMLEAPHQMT
Method in brief: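 Read-out: fluorescence from protein-fragment complementation between Nurr1 and RXRα in human HEK293T cells, 8 h after dosing. DMSO served as negative control; increased signal counted as activity.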

[5] = biological target: Retinoic acid receptor RXR-alpha (Homo sapiens) (UniProt P19793); assay: OT_NURR1_NURR1RXRa_1440: Odyssey Thera (OT) 24-hour HEK293T Protein Complementation Assay for Nurr1/retinoid X receptor (RXR) (AID 2283386)
Method in brief: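 Fluorescence PCA read-out; HEK293T; 24 h post-dose; bait/prey fused to reporter fragments; gain-of-signal fit vs DMSO negative control.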

[6] = ACEA_AR_agonist_AUC_viability: ACEA Biosciences xCELLigence Real-Time Cell Analysis on Androgen Receptor Agonism for Viability (AID 2283775);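 as to AC50: viability read 80 hours after compound addition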
Method in brief: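 Viability endpoint from xCELLigence impedance in 22Rv1 prostate cells at 80 h. Eight-point series, 100 uM maximum final.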

[7] = biological target: Aryl hydrocarbon receptor (Homo sapiens) (UniProt P35869); assay: ATG_Ahr_CIS: Attagene CIS-FACTORIAL HepG2 Assay for human Aryl Hydrocarbon Receptor (Ahr) (AID 2282930; active = hit-call score of the fitted dose curve at least 0.9, where 1 is the maximum; inactive = score below 0.9); settings: HepG2 AhR cis-factorial reporter transcription; actives raise or lower the signal
Aryl hydrocarbon receptor (Homo sapiens), sequence (P35869 whole entry, looked up): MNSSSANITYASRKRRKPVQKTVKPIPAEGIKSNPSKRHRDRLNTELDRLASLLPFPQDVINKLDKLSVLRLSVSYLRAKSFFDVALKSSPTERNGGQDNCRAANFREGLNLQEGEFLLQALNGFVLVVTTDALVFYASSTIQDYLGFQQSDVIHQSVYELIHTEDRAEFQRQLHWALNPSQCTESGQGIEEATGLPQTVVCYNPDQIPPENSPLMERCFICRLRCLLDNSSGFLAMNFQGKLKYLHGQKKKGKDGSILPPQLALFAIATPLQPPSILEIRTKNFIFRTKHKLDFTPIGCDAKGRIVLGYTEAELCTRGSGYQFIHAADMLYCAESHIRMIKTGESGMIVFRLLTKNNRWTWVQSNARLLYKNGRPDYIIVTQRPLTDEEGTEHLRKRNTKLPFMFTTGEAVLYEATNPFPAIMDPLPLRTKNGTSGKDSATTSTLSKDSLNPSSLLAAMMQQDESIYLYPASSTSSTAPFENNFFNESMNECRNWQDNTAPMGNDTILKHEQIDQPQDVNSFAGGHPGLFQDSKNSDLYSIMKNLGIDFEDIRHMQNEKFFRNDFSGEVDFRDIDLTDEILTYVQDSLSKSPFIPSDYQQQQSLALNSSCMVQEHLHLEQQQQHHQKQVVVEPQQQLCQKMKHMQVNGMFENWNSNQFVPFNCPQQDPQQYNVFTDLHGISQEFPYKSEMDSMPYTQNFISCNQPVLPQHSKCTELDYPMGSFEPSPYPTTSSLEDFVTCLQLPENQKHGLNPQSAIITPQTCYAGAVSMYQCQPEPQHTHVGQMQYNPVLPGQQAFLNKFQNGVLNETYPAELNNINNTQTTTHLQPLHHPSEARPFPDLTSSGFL
Method in brief: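 Transient MRTU transfection of HepG2 → 24 h compound exposure → total RNA, oligo(dT) RT → PCR, 6-FAM extension, HpaI cut → CE fluorescence. DMSO = baseline; bidirectional curve fit.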

[8] = CCTE_Harrill_HTTr_CellCount_MCF7: CCTE's Cell Proliferation Assessment for the High-Throughput Transcriptomics (HTTr) Platform, Harrill Lab (AID 2284012);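 also: count of Hoechst-stained nuclei per well by high-content imaging in MCF-7 cells; cells exposed to compound for six hours; intended direction is loss of nuclei count meaning fewer cells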
Method in brief: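 Readout: Hoechst nuclear count by high-content imaging. MCF-7, 8-point dilution series, 6 h exposure. Bidirectional fit vs DMSO baseline.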

[9] = ATG_ERE_CIS: Attagene CIS-FACTORIAL HepG2 Assay for Estrogen Response Element (ERE) (AID 2282940; active = hit-call score of the fitted dose curve at least 0.9, where 1 is the maximum; inactive = score below 0.9); settings: HepG2 ERE cis-reporter, Attagene RNA transcript; actives raise or lower the signal
Method in brief: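 HepG2 cells transiently transfected with cis-promoter-driven multiplexed reporter transcription units report endogenous TF activity. After 24 h compound exposure, reporter mRNA is quantified by RT-PCR with capillary electrophoresis fluorescence; bidirectional fitting versus DMSO baseline.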

[10] = biological target: Steroid hormone receptor ERR1 (Homo sapiens) (UniProt P11474); assay: ATG_ERRa_TRANS: Attagene TRANS-FACTORIAL HepG2 Assay for human Estrogen-Related Receptor alpha (ERRa) (AID 2282971); settings: HepG2 Attagene TRANS reporter, ERRa transactivation
Steroid hormone receptor ERR1 (Homo sapiens), sequence (P11474 whole entry, looked up, the tested form may be a part): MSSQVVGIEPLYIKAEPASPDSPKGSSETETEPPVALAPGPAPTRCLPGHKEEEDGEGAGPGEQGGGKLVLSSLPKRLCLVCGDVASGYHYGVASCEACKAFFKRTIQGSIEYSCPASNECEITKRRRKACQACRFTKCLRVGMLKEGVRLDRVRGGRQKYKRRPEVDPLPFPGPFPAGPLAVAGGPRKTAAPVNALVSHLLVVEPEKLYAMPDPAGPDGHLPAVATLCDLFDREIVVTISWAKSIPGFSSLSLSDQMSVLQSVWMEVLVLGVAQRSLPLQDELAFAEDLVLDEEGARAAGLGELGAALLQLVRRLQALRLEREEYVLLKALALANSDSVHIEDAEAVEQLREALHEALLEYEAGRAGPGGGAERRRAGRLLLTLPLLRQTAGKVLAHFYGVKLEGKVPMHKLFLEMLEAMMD
Method in brief: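 Reporter transcript induction was quantified by RT-PCR and capillary electrophoresis of FAM-labelled, HpaI-cut products after 24 h treatment of HepG2 cells carrying transiently transfected GAL4-UAS reporter units and an exogenous ERRa-Gal4 fusion; activity scored as increase over DMSO.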

[11] = biological target: Peroxisome proliferator-activated receptor gamma (Homo sapiens) (UniProt P37231); assay: OT_PPARg_PPARgSRC1_0480: Odyssey Thera (OT) 8-hour Protein-Complementation Assay for Peroxisome Proliferator-activated Receptor Gamma / SRC-1 Co-activator (AID 2283387);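 also: nuclear to cytoplasmic split Venus YFP fluorescence ratio reporting PPARg SRC-1 interaction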
Peroxisome proliferator-activated receptor gamma (Homo sapiens), sequence (P37231 whole entry, looked up, the tested form may be a part): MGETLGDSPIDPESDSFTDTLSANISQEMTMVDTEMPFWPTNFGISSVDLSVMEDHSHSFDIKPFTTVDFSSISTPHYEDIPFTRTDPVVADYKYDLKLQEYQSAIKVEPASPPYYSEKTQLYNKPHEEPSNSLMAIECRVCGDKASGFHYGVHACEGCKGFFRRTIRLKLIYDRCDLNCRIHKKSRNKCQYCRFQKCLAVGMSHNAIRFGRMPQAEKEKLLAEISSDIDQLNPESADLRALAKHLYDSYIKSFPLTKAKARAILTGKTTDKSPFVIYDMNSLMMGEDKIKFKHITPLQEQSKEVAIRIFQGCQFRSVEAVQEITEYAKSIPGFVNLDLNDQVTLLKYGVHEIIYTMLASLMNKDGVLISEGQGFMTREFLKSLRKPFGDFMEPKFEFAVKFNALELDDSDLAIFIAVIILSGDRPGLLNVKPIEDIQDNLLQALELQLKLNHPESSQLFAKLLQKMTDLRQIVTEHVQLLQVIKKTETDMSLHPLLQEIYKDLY
Method in brief: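 Protein-fragment complementation of split Venus YFP reports PPARg/SRC-1 interaction in HEK293T (transfected 48 h before treatment), exposed 8 h. Readout: N/C fluorescence ratio at 488 nm from imaging, Draq5 for segmentation, positive fit relative to DMSO.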

[12] = biological target: Peroxisome proliferator-activated receptor gamma (Homo sapiens) (UniProt P37231); assay: OT_PPARg_PPARgSRC1_1440: Odyssey Thera (OT) 24-hour Protein-Complementation Assay for Peroxisome Proliferator-activated Receptor Gamma/ SRC-1 Co-activator (AID 2283388);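 also: nuclear to cytoplasmic ratio of reconstituted Venus YFP fluorescence in fixed imaged cells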
Method in brief: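 Protein-fragment complementation between PPARg and coactivator SRC-1 was measured by fluorescence imaging in transiently transfected HEK293T cells after 24 h treatment. Signal was quantified as N/C ratio in the 488 nm channel, with DMSO as negative control.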

[13] = ACEA_AR_antagonist_AUC_viability: ACEA Biosciences xCELLigence Real-Time Cell Analysis on Androgen Receptor Antagonism for Viability (AID 2283776);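 also: 22Rv1 human prostate cancer cells growing on impedance electrode plates; area under impedance growth curve at 80 h after dosing as viability; hits lower the growth signal relative to DMSO meaning cytotoxicity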
Method in brief: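 Impedance read-out (RT-CES): area under growth curve at 80 h post-dose, loss of signal scored vs DMSO baseline. 22Rv1 cells; 8-pt 1:4 series, top 100 uM final, ≤0.5% DMSO; biological duplicate.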

[14] = read-out: Pselectin, SELP (gene 6403); assay: BSK_4H_Pselectin: BioMAP Diversity Plus: 4H Assay for Pselectin Biomarker Activity (AID 2283026; active = hit-call score of the fitted dose curve at least 0.9, where 1 is the maximum; inactive = score below 0.9); settings: primary human endothelial cells (HUVEC); actives raise or lower the signal
Method in brief: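 HUVEC, 24 h chemical exposure; P-selectin read by ELISA. Bidirectional curve fit vs DMSO baseline; gain or loss of signal scored.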

[15] = read-out: Macrophage colony-stimulating factor (MCSF), CSF1 (gene 1435); assay: BSK_CASM3C_MCSF: BioMAP Diversity Plus: CASM3C Assay for Macrophage colony-stimulating factor (MCSF) Biomarker Activity (AID 2283044; active = hit-call score of the fitted dose curve at least 0.9, where 1 is the maximum; inactive = score below 0.9;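 also: M-CSF protein amount quantified by ELISA after 24 h exposure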); settings: primary human coronary artery smooth muscle cells; actives raise or lower the signal
[16] = read-out: Low-density lipoprotein receptor (LDLR), LDLR (gene 3949); assay: BSK_CASM3C_LDLR: BioMAP Diversity Plus: CASM3C Assay for Low-density lipoprotein receptor (LDLR) Biomarker Activity (AID 2283045; active = hit-call score of the fitted dose curve at least 0.9, where 1 is the maximum; inactive = score below 0.9;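 also: LDLR protein level on the cell surface quantified by ELISA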); settings: primary human coronary artery smooth muscle cells; actives raise or lower the signal
[17] = read-out: serum amyloid A (SAA), SAA1 (gene 6288); assay: BSK_CASM3C_SAA: BioMAP Diversity Plus: CASM3C Assay for serum amyloid A (SAA) Biomarker Activity (AID 2283049; active = hit-call score of the fitted dose curve at least 0.9, where 1 is the maximum; inactive = score below 0.9;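 also: SAA protein level quantified by ELISA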); settings: primary human coronary artery smooth muscle cells; actives raise or lower the signal
[18] = read-out: Vascular cell adhesion molecule 1 (VCAM1), VCAM1 (gene 7412); assay: BSK_CASM3C_VCAM1: BioMAP Diversity Plus: CASM3C Assay for Vascular cell adhesion molecule 1 (VCAM1) Biomarker Activity (AID 2283055; active = hit-call score of the fitted dose curve at least 0.9, where 1 is the maximum; inactive = score below 0.9;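 also: VCAM-1 protein level quantified by ELISA on the cells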); settings: primary human coronary artery smooth muscle cells; actives raise or lower the signal
[19] = read-out: Macrophage colony-stimulating factor (MCSF), CSF1 (gene 1435); assay: BSK_hDFCGF_MCSF: BioMAP Diversity Plus: hDFCGF Assay for Macrophage colony-stimulating factor (MCSF) Biomarker Activity (AID 2283060; active = hit-call score of the fitted dose curve at least 0.9, where 1 is the maximum; inactive = score below 0.9); settings: AC50: primary human foreskin fibroblasts, actives raise or lower the signal unless noted; outcome: primary human foreskin fibroblasts, actives raise or lower the signal unless noted
Method in brief: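 Primary human foreskin fibroblasts dosed with chemical; 24 h later, M-CSF quantified by ELISA; curves fitted in both directions vs DMSO negative control.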

[20] = read-out: Monokine induced gamma interferon (MIG), CXCL9 (gene 4283); assay: BSK_hDFCGF_MIG: BioMAP Diversity Plus: hDFCGF Assay for Monokine induced gamma interferon (MIG) Biomarker Activity (AID 2283063; active = hit-call score of the fitted dose curve at least 0.9, where 1 is the maximum; inactive = score below 0.9); settings: primary human foreskin fibroblasts; actives raise or lower the signal
Method in brief: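 Chemicals were added to primary human foreskin fibroblast cultures, which were sampled 24 h later. MIG levels were then quantified by ELISA and responses fitted in both directions relative to DMSO.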

COC(=O)[C@]1(C)CCC[C@@]2(C)[C@H]1CC=C1C=C(C(C)C)CC[C@@H]12
AC50 [1]: 33 µM (active) | outcome [2]: inactive | outcome [3]: inactive | AC50 [4]: 71.6 µM (active) | outcome [5]: inactive | AC50 [6]: 0.333 µM (active)

O=C(O)c1cc(Cl)cc(Cl)c1O
AC50 [7]: 79 µM (active) | outcome [8]: inactive

CC(=O)c1nccs1
AC50 [9]: 4.94 µM (active)

CCC(C)C1N=C(C)C(C)S1 (centres undefined)
outcome [10]: inactive

CCCCCC[C@@H](O)C/C=C\CCCCCCCC(=O)O
outcome [1]: inactive | outcome [2]: inactive | outcome [3]: inactive | outcome [4]: inactive | outcome [5]: inactive | outcome [11]: inactive | outcome [12]: inactive | outcome [6]: inactive | outcome [13]: inactive | outcome [8]: inactive

NC(=O)c1ccc(N)cc1
outcome [9]: inactive

O=C(C1CCCCC1)N1CC(=O)N2CCc3ccccc3C2C1 (centres undefined)
AC50 [7]: 27.8 µM (active) | outcome [8]: inactive

CN(C)CCC(c1ccc(Cl)cc1)c1ccccn1 (centres undefined)
outcome [7]: inactive | AC50 [14]: 0.502 µM (active) | outcome [15]: inactive | outcome [16]: inactive | outcome [17]: inactive | outcome [18]: inactive | outcome [19]: inactive | outcome [20]: inactive

CCOC(=O)CC(=O)OCC
outcome [1]: inactive | outcome [5]: inactive | outcome [6]: inactive

Oc1ccc(Oc2ccccc2)cc1
outcome [7]: inactive | AC50 [9]: 1.54 µM (active) | outcome [1]: inactive

CCCCn1cc[n+](C)c1
outcome [7]: inactive

O=C1NC(=O)[C@@H]2CC=CC[C@H]12
outcome [10]: inactive | outcome [1]: inactive

O=C(O)Cc1c[nH]c2ccccc12
outcome [10]: inactive | outcome [1]: inactive | outcome [8]: inactive

c1ccc(CNc2ncnc3nc[nH]c23)cc1
outcome [1]: inactive | outcome [2]: inactive | outcome [3]: inactive | outcome [6]: inactive | outcome [13]: inactive | outcome [8]: inactive
